Results on 40 compounds are retold here after PubChem BioAssay (NCATS).

Inconclusive results are not listed. Active and inactive are the calls of the source. Calls come from the whole dose curve; as a rule, active = well fitted cell-killing curve with a large enough effect; inconclusive = small, poorly fitted or top-dose-only effect, or effect the other way; inactive = flat fitted curve, though single readings scatter.
% is set by controls: 0 for no effect and ±100 for the full control effect; potency is the fitted concentration of half-maximal effect.

The assay has as its system CAOV3. The assay is described as follows: Primary qHTS to identify gynecologic anti-cancer compounds using libraries of approved drugs and bioactive compounds (AID 1345084). Note: nearly all actives have a fitted effect of over 55% in size. To be noted: Gynecologic cancer cell panel viability, ATPlite luminescence, 48 h; series mostly up to 57.5 µM; activity change, negative = cytotoxicity: at the top concentration. An excerpt: National Center for Advancing Translational Sciences [NCATS] Assay Overview: Chemotherapeutic drug responses vary from cancer to cancer and from patient to patient. These variations could be caused by a number of factors including patient genomic background, tumor mutations, tumor heterogeneity, and aspects of drug treatment. Chemotherapeutic drug resistance is also a common issue and can lead to ineffective treatment and patient death. Here we have profiled the cell killing effects of thousands of compounds to characterize the responses in three gynecological cancers, identify cancer-selective compounds, and understand the diversity of responses to these compounds from pan-cancer suppressors to single cell line selective compounds. In this assay, we screened a 7,914 compound drug library that included approved drug and bioactive compounds in six ovarian, three cervical, and […] placental cancer cell lines using the ATPlite assay for cell viability. […] The cervical cancer cell lines included HeLa, Ca Ski, and C-33 A. The placental cancer cell lines included JEG-3. HEK 293T cells were used as the control cell line to determine the selectivity index. ATPlite is a luminescence based assay reliant on the conversion of a luciferase substrate to light in the presence of ATP. As a cytotoxic compound will suppress growth and decrease the number of cells, the concentration of ATP will decrease, and less light signal will be detected in the well.
Assay Protocol Summary: 1,000 cells in 4 uL of media were dispensed into white, solid bottom 1536-well plates using a Multidrop Combi (Thermo Scientific). The Assay plates were incubated for 16 hours at 37 C with 5% CO2 in assay plates, followed by the addition of 23 nL of DMSO or drug dissolved in DMSO. Each compound was assayed in five concentrations (0.092, 0.46, 2.3, 11.5, and 57.5 uM), using the automated Wako 1536 Pin Tool workstation and incubated at 37 C with 5% CO2 48 hours. 4 uL of ATPlite, the ATP monitoring reagent, was then added to the each well of the assay plates using the Multidrop Combi reagent dispenser followed by incubation for 15 minutes at room temperature. The resulting luminescence was measured using the ViewLux plate reader.
Regarding `O=C(CCCCl)c1ccc(F)cc1`, the “activity change, negative = cytotoxicity” value is -1.8% (inactive). The same measure, in the same setting: with `O=C(CCl)c1ccc(Cl)cc1Cl` the figure was 5.8% (inactive). With `C[C@@H]1C[C@@H]([C@H](O)CC2CC(=O)NC(=O)C2)C(=O)[C@@H](C)C1`, the Potency was 25.1 µM (active).

As for `CCN1CCCC1CNC(=O)C(O)(c1ccccc1)c1ccccc1` (stereo not given), the “activity change, negative = cytotoxicity” value was 6.67% (inactive). Still for that read-out and setting: with `Nc1ccc(N)cc1` the figure was 1.72% (inactive); with `CCOC(C(=O)OCCN(C)C)(c1ccccc1)c1ccccc1`, -8.46% (inactive); with `CC[C@H]1C[C@@H]2C[C@H]3c4[nH]c5ccc(OC)cc5c4CCN(C2)[C@@H]13`, -1.3% [at 116 µM] (inactive). The same measure, in the same setting: with `CCC(=O)C(CCN(C)C)(c1ccccc1)c1ccccc1` the figure was -6.22% (inactive). For the compound `CCCC(C)C1(CC)C(=O)N=C(S)NC1=O` (stereo not given), the “activity change, negative = cytotoxicity” value was -13% (inactive). Take `CCN(Cc1ccc(Cl)nc1)/C(=C/[N+](=O)[O-])NC`: the “activity change, negative = cytotoxicity” value was -12.9% (inactive).

On to `Cc1c(Cl)c(=O)oc2cc(OP(=O)(OCCCl)OCCCl)ccc12`, for which the “activity change, negative = cytotoxicity” value is -6.47% (inactive). The same measure, in the same setting: with `CCO[C@H]1O[C@@H]2OC3(C)CC[C@H]4[C@H](C)CC[C@@H]([C@H]1C)[C@@]24OO3` the figure was 1.25% (inactive). On the same count and under the same terms, with `COP(=O)(OC)C(O)C(Cl)(Cl)Cl` (stereo not given) the figure was 0% (inactive); with `CCOC(=O)c1cncn1C(C)c1ccccc1` (stereo not given), -11.7% (inactive); with `O=C(O)CCCCCCNC1c2ccccc2CCc2ccccc21`, 26.6% (inactive).

Turning to `O=C(CCCN1CCC(n2c(=O)[nH]c3ccccc32)CC1)c1ccc(F)cc1`, the “activity change, negative = cytotoxicity” value is 5.35% (inactive). On the same count and under the same terms, with `C[C@]12Cc3nonc3C[C@@H]1CC[C@@H]1[C@@H]2CC[C@@]2(C)[C@H]1CC[C@]2(C)O` the figure was 0.351% (inactive); with `O=C1CN2CCOC2(c2ccccc2Cl)c2cc(Cl)ccc2N1` (stereo not given), -5.3% (inactive).

For `CC1=C2[C@H]3OC(=O)[C@@H](C)[C@@H]3CC[C@@]2(C)C=CC1=O`, the “activity change, negative = cytotoxicity” value is -2.91% (inactive). In the case of `Cc1cccc(Cc2cnc[nH]2)c1C`, the “activity change, negative = cytotoxicity” value was -7.03% (inactive). Still for that read-out and setting: with `CCN(CC)Cc1nccn1-c1ccc([N+](=O)[O-])cc1C(=O)c1ccccc1Cl` the figure was -4.43% (inactive); with `COP(=S)(OC)Oc1ccc(Sc2ccc(OP(=S)(OC)OC)cc2)cc1`, 1.48% (inactive). Take `CCCC[N+]1(C)[C@@H]2CC(OC(=O)[C@H](CO)c3ccccc3)C[C@H]1[C@@H]1O[C@@H]12` (stereo not given in full): the Potency result is “inactive”. Take `CC#C[C@]1(O)CC[C@H]2[C@@H]3C[C@H](C)C4=CC(=O)CC[C@]4(C)[C@H]3CC[C@@]21C`: the “activity change, negative = cytotoxicity” value is -21.2% (inactive).

As to `C[C@]12CC[C@H]3[C@@H](CC=C4C[C@@H](O)CC[C@@]43C)[C@@H]1CC[C@@H]2O`, the “activity change, negative = cytotoxicity” value was 3.72% (inactive). Regarding `CCNc1nc(Cl)nc(NCC)n1`, the “activity change, negative = cytotoxicity” value is 15.8% (inactive). As to `CCCN(CCC)CCc1c[nH]c2ccccc12`, the “activity change, negative = cytotoxicity” value was 5.32% [at 116 µM] (inactive). The same measure, in the same setting: with `CN1CCc2cc(Cl)c(O)cc2[C@H]2c3ccccc3CC[C@@H]21` the figure was -0.398% (inactive). For `CCC(OC(C)=O)C(CC(C)NC)(c1ccccc1)c1ccccc1` (stereo not given), the Potency was 39.8 µM (active). As to `Cc1ncc2n1-c1ccc(Cl)cc1C(c1ccccc1F)=NC2`, the “activity change, negative = cytotoxicity” value is -32.2% (inactive). As to `NC(=O)CN1CCCC1=O`, the “activity change, negative = cytotoxicity” value was 8.14% (inactive). Still for that read-out and setting: with `CCCCCCCCC(=O)NCc1ccc(O)c(OC)c1` the figure was -32.2% (inactive); with `COc1cc(N)c(Cl)cc1C(=O)NC1CN2CCC1CC2` (stereo not given), 4.05% (inactive). On the same count and under the same terms, with `NCc1cccnc1` the figure was 5.33% (inactive). In the case of `CC[n+]1c(-c2ccccc2)c2cc(N)ccc2c2ccc(N)cc21`, the Potency is 12.6 µM (active). Turning to `C[N+]1(C)[C@@H]2CC[C@H]1CC(OC(=O)C(CO)c1ccccc1)C2` (stereo not given in full), the “activity change, negative = cytotoxicity” value was 7.31% (inactive). Still for that read-out and setting: with `O=C(N[C@H]1N=C(c2ccccc2F)c2cccc3c2N(CC3)C1=O)c1cc2ccccc2[nH]1` the figure was 7.19% (inactive); with `CCC(=O)O[C@H]1CC[C@H]2[C@@H]3CCC4=CC(=O)CC[C@]4(C)[C@H]3CC[C@]12C`, 1.76% (inactive). For the compound `CN1C(=O)CN=C(c2ccccc2)c2cc([N+](=O)[O-])ccc21`, the “activity change, negative = cytotoxicity” value is 9.34% (inactive).

In the case of `CC(Cc1ccc2c(c1)OCO2)NO` (stereo not given), the “activity change, negative = cytotoxicity” value is -10.4% [at 116 µM] (inactive).
